In the library only some 21% were active in any assay of this set; here they are far more common.
TDP1 cell CPT = growth inhibition of DT40 Tdp1-/-;hTDP1 cells with camptothecin (screen for TDP1 inhibitors); chicken DT40 Tdp1-/-;hTDP1 cells + 20 nM CPT, ATP luminescence, 48 h; Potency, µM (doses to about 46.2 µM), actives largely listed as inhibitors; actives 12% (n = 420,000); note: nearly all actives have a fitted effect of over 55% in size
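Cell growth measured by CellTiter-Glo luminescence after a minimum 48 h, 37 C compound exposure with 20 nM CPT in Tdp1-knockout DT40 cells stably expressing hTDP1, seeded 400/well; qHTS titration format.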
RORgamma inh = blocks mouse ROR gamma transcriptional activity; AID 2551; Drosophila S2 Gal4-RORgamma UAS-luciferase reporter, 20 h; Potency, µM (top dose mostly 53.6 µM), hits mostly inhibitors; actives 5.4% (n = 310,000); P51450; note: nearly all actives have a fitted effect of over 60% in size
Target sequence (P51450 whole entry, looked up, the tested form may be a part): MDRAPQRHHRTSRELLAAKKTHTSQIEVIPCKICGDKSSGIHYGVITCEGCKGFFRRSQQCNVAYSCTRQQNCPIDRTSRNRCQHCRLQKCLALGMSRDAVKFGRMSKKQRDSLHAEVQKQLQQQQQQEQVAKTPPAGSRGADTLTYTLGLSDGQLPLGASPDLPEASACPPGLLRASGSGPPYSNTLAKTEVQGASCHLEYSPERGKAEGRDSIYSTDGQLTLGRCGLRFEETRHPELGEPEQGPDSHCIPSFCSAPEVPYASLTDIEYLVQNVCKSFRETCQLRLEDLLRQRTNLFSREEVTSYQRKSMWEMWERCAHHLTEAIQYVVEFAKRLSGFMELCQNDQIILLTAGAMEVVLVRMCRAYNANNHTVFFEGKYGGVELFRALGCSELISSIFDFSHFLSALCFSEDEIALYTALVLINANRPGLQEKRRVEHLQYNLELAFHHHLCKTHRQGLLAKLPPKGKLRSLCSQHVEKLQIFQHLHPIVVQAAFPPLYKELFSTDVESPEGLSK
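Luminescence from a UAS-regulated Photinus luciferase reporter in stably transfected Drosophila Schneider cells is measured; decreased signal marks ROR gamma inhibition. Fusion expression is induced by 700 uM copper sulfate for 20 hr.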
IL-1B inflam inh = inflammasome signaling inhibition, IL-1 beta readout. THP-1 LPS/ATP IL-1B secretion, AlphaLISA, 16 h; hits give low values. activity change, % at 57.5 µM. actives 4.7% (n = 360,000). AID 743279; in the data active = activity change below about -50%; inconclusive = mostly about -30% to -49%
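THP-1 cells pretreated 1 hr with compounds (up to 57.5 uM final), then stimulated with LPS (250 ng/mL final) plus ATP (1.25 mM final); secreted IL-1B measured by AlphaLISA after 16 hr, decreased signal indicating inhibition.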
Gal4-VP16 FLuc = Gal4-VP16 reporter inhibition counter-screen; Drosophila S2 Gal4-VP16 UAS-luciferase, luminescence, 20 h; Potency, µM (top dose mostly 53.6 µM), actives largely listed as inhibitors; actives 3.5% (n = 310,000);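 note: Gal4-VP16 expression switched on by copper sulfate through the metallothionein promoter; nearly all actives have a fitted effect of over 50% in size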
TDP1 cell noCPT = qHTS for Inhibitors of human tyrosyl-DNA phosphodiesterase 1 (TDP1): qHTS in cells in absence of CPT; Potency, µM (series often up to 46.2 µM), hits mostly inhibitors; actives 15% (n = 420,000); DT40 Tdp1-/- hTDP1 cells, no CPT, ATP luminescence, 48 h; AID 686978, 2013; note: nearly all actives have a fitted effect of over 55% in size
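Readout: luminescence from CellTiter-Glo after 30 min in the dark at RT. Cells: DT40 Tdp1-/- with stable hTDP1, 400/well. Exposure: compounds alone, ≥48 hr, 37 °C.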
ELG1 repair inh = ELG1-dependent DNA repair inhibition; Potency, µM (titrated, usually from 46.1 µM), usual class: inhibitors; HEK293T ELG1-luciferase reporter, luminescence, 16 h; DNA damage induced by 5-fluorouridine; actives 2.3% (n = 330,000); note: nearly all actives have a fitted effect of over 55% in size
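Reporter activity after DNA damage by 5-fluorouridine is monitored. Compound-treated cells incubate 16 hr at 37 °C, then ONE-Glo is added for 30 min before luminescence reading.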
Hits are given with their value; n = inactive; u = inconclusive; x = no result given; [ ] = another dose, or the depositor's remark. Unless noted, calls come from the whole dose curve; as a rule, active = well fitted curve in the direction sought with a large enough effect; inconclusive = small, poorly fitted or top-dose-only effect, or another doubt; inactive = no such curve, though single readings can be large; an effect the other way counts as inactive or inconclusive.

SMILES	TDP1 cell CPT	RORgamma inh	IL-1B inflam inh	Gal4-VP16 FLuc	TDP1 cell noCPT	ELG1 repair inh
CCc1ccc2c(c1)C(=O)C(=O)N2CCS(=O)(=O)c1ccccc1	2.9µM	n	n	n	2.6µM	n
CC(C)C(C)C	x	n	x	n	x	x
CCCCC/C(C=O)=C/c1ccccc1	x	n[10 µM]	x	n	x	x
O=C(CSc1ccc(-c2cccc([N+](=O)[O-])c2)nn1)N1CCCCC1	n	n	n	n	u	n
CCc1ccccc1OCCOc1ccc(C)cc1OC	u	n	n	n	29.1µM	n
COc1cccc(C(=Cc2ccc([N+](=O)[O-])cc2)C(=O)O)c1	u	x	n	x	u	x
COc1c(O)ccc(/C=C(\C#N)c2nc3ccccc3[nH]2)c1[N+](=O)[O-]	n	u	n	u	u	n
CCOC(=O)C(C(=O)c1ccccc1)[C@H](CCc1ccccc1)NC(=O)OC (stereo partly drawn)	x	n	x	n	x	x
COc1cccc(CNC2CCCc3ccccc32)c1OC (stereo not drawn)	n	n	n	n	u	n
CC1CCCCN1S(=O)(=O)c1ccc(C(=O)N(CCCN(C)C)c2nc3ccc(Br)cc3s2)cc1 (stereo not drawn)	20.6µM	u	-105.0	u	u	n
O=S(=O)(c1ccccc1)N1CCN(C/C=C/c2ccccc2)CC1	n	u	n	n	n	n
CCC(C)N1C(=O)S/C(=C/c2ccc(N3CCOCC3)cc2C)C1=O (stereo not drawn)	21µM	n	n	n	23µM	u
CC(C)NC(=O)COC(=O)CNC(=O)c1cc(Cl)cc([N+](=O)[O-])c1	n	n	n	n	n	u
Cc1nc2c(n1C1CCCCC1)C(=O)c1ccccc1C2=O	21µM	u	n	n	15µM	n
COc1ccccc1-n1cnnc1SCC(=O)N1CCOCC1	n	n	n	n	n	n
Cc1cccc(NC(=O)Cn2c([N+](=O)[O-])cnc2C)c1C	x	n	x	n	x	n
CS(=O)(=O)c1ccc(-c2cccc(NC(=O)c3ccco3)c2)nn1	u	x	n	x	18.4µM	u
CC1CCN(C(=O)c2[nH]cnc2C(=O)NC2CCN(C(=O)OC(C)(C)C)CC2)CC1	u	x	n	x	n	n
CCn1c(SCC(=O)O)nnc1C1CCCCC1	n	n	n	n	n	n
CCC(c1nnnn1-c1ccc2c(c1)OCCO2)N1CCN(c2ccccc2)CC1 (stereo not drawn)	u	x	n	x	u	x
CC(C)C(NC(=O)c1ccccc1F)C(=O)NCCCn1ccnc1 (stereo not drawn)	n	x	n	x	n	n
C/C(=N\NC(=O)C(=O)Nc1cccc(Cl)c1C)c1ccncc1	21µM	n	n	n	15µM	n
CCCCN(C)CCNC(=O)C(=O)c1c(C)[nH]c2ccccc12	n	n	n	n	n	n
S=C(NCCc1ccccc1)N1CCN(C(c2ccccc2)c2ccccc2)CC1	12µM	10µM	n	u	16µM	n
CCOc1ccc(C(=O)Nc2ccc(C(=O)N3CCOCC3)cc2)c(OCC)c1	u	n	n	n	13µM	n
S=c1[nH]nc(COc2ccc3c(c2)OCO3)n1-c1ccccc1	n	3.55µM	n	11.2µM	n	n
Cc1nn(C(=O)c2cccc([N+](=O)[O-])c2C)c(C)c1S(=O)(=O)N1CCCCCC1	n	x	x	x	n	x

Screens: PubChem BioAssay, National Center for Advancing Translational Sciences (NCATS)
